Hits are enriched below; roughly 18% of the tested compounds scored in any of these assays.
PLK1 PBD block = inhibitors of human PLK1 polo-box domain binding; AID 720504; Plk1 PBD binding of FITC phosphopeptide, fluorescence polarization; Potency, µM, for the others: max response, negative = inhibition, actives largely listed as inhibitors; P53350; 2.8% of 360,000 active; note: series mostly up to about 57 µM; nearly all actives have a fitted effect of over 65% in size
Target sequence (P53350 whole entry, looked up, the tested form may be a part): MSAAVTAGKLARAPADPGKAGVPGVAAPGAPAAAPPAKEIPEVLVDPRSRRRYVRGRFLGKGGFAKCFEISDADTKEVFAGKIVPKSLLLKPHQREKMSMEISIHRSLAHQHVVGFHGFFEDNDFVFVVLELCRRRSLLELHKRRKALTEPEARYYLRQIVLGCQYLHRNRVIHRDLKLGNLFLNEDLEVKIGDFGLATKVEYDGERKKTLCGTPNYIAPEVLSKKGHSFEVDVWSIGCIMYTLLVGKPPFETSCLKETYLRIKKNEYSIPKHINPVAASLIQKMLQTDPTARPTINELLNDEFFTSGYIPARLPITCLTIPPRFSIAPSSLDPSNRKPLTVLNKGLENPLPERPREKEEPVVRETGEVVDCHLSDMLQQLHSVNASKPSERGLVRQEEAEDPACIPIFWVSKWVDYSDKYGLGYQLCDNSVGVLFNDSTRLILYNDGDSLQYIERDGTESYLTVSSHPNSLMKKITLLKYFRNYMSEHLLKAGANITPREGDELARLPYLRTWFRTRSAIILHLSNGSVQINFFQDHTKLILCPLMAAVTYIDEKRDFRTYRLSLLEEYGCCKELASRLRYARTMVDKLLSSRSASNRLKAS
VDR inh = vitamin D3 receptor (human) inhibition. VDR-SRC2-3 peptide fluorescence polarization, 2 h. Potency, µM, for inactives: max response, negative = inhibition, hits mostly inhibitors. 0.93% of 400,000 active. AID 504847
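Two reagent solutions held at 4 deg C in the dark were dispensed, compounds pinned at 23 nl, and the mixture incubated 2 h at room temperature. Read-out: fluorescence polarization of VDR–SRC2-3 peptide binding.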
TDP1 inh = blocks human tyrosyl-DNA phosphodiesterase 1 | Q9NUW8 | 0.28% of 350,000 active | Potency, µM (doses to about 130 µM), without a hit: at the highest dose activity change, negative = inhibition, usual class: inhibitors | recombinant TDP1, AlphaScreen DNA substrate cleavage; note: nearly all actives have a fitted effect of over 40% in size
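Signal: AlphaScreen proximity between streptavidin donor and anti-FITC acceptor beads on intact substrate. Reaction: Tdp1 1 nM, substrate 15 nM final, 5 min RT after 15 min compound preincubation.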
TDP1 cell CPT = growth inhibition of DT40 Tdp1-/-;hTDP1 cells with camptothecin (screen for TDP1 inhibitors). chicken DT40 Tdp1-/-;hTDP1 cells + 20 nM CPT, ATP luminescence, 48 h. Potency, µM (series often up to 46.2 µM), inactives show at the highest dose activity change, negative = growth inhibition, actives largely listed as inhibitors. 12% of 420,000 active. AID 686979; note: nearly all actives have a fitted effect of over 55% in size
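Cell growth measured by CellTiter-Glo luminescence after a minimum 48 h, 37 C compound exposure with 20 nM CPT in Tdp1-knockout DT40 cells stably expressing hTDP1, seeded 400/well; qHTS titration format.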
DT40 TDP1 no CPT = qHTS for Inhibitors of human tyrosyl-DNA phosphodiesterase 1 (TDP1): qHTS in cells in absence of CPT. DT40 Tdp1-/- hTDP1 cells, no CPT, ATP luminescence, 48 h. Potency, µM (titrated, usually from 46.2 µM), inactives show at the highest dose activity change, negative = growth inhibition, actives largely listed as inhibitors. 15% of 420,000 active. AID 686978, 2013; note: nearly all actives have a fitted effect of over 55% in size
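DT40 Tdp1-/-;hTDP1 cells, no CPT (DMSO vehicle only), 400 cells/well; compounds pin-transferred; ≥48 hr, 37 °C; CellTiter-Glo 30 min RT dark, luminescence read.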
GCN5L2 inh = blocks human GCN5L2 histone acetyltransferase; Q92830; GCN5L2 HAT assay, ThioGlo1 CoA-SH fluorescence; Potency, µM (series often up to 58.9 µM), without a hit: at the top dose activity change, negative = inhibition, actives largely listed as inhibitors; 0.21% of 390,000 active; AID 504327
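Enzyme at 20nM final was mixed with library compounds for 15 min at room temperature. Peptide H3(1-25) at 75uM, acetyl-CoA at 70uM and ThioGlo1 at 50uM were then added. Plates were read immediately and after 20 min (Ex340nm/Em540nm).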
Active calls of the source: *; ? = inconclusive; · = no result given; ! = not active in a repeat; [ ] = remark or other dose. Calls come from the whole dose curve; as a rule, active = well fitted curve in the direction sought with a large enough effect; inconclusive = small, poorly fitted or top-dose-only effect, or another doubt; inactive = no such curve, though single readings can be large; an effect the other way counts as inactive or inconclusive. % is set by controls: 0 for no effect and ±100 for the full control effect; potency is the fitted concentration of half-maximal effect.

SMILES	PLK1 PBD block	VDR inh	TDP1 inh	TDP1 cell CPT	DT40 TDP1 no CPT	GCN5L2 inh
C/C=C(/C)C(=O)OC1CC[C@]2(C)C3CCC4[C@]5(O)CC(O)[C@]6(O)C(CN7CC(C)CCC7[C@]6(C)O)[C@]5(O)C[C@@]42O[C@]13O (stereo not given in full)	·	19%	6%	-3%	-6%	-3%
COC(=O)c1ccc(NC(=O)CSc2nc3ccc(N4C(=O)C5C6C=CC(C6)C5C4=O)cc3s2)cc1 (stereo not given)	-8%	-13%	0%	21µM*	18µM*	-6%
COc1ccc(OC)c([C@H](O)[C@H](C)N)c1	·	6%	6%[56.1 µM]	·	·	3%[21.4 µM]
Oc1ccc2c3c1O[C@H]1c4oc5ccccc5c4C[C@]4(O)[C@H](C2)N(CC2CC2)CC[C@@]314	·	0%	7%	9%	-3%	-11%
COc1ccc(NC(=O)CCOc2cc(C)ccc2C)cc1S(=O)(=O)N1CCCCC1	5%	-10%	0%	?	21µM*	-8%
C1=CC(Cc2cncs2)c2ccccc21 (stereo not given)	-20%	-15%	0%	7%	3%	?
CCOC(=O)N1CCN(C(=O)Cn2ncc3c4ccccc4n(Cc4ccc(F)cc4)c3c2=O)CC1	·	5%	5%	1.6µM*	1.8µM*	-2%
COC(=O)C1=C(c2ccc(F)cc2F)C[C@@H]2CC[C@H]1N2C(=O)NCCCOC(C)C	-1%	-4%	0%	-5%	-18%	-2%
CCCSP1(=S)NCCCO1 (stereo not given)	-2%	-4%	-2%	-14%	-13%	1%
CC(=O)Oc1ccc(Cl)c2cccnc12	·	4%	18%	3.7µM*	8.2µM*	-9%
Cc1ccc(-n2ncc(C(=O)N3CCN(c4ccc(Cl)cc4)CC3)c2C2CCN(C(=O)OC(C)(C)C)CC2)c(C)c1	·	3%	-3%	?	12µM*	?
O=C(O)C1C2c3ccccc3C(=O)C1(C(=O)O)c1ccccc12 (stereo not given)	3%	-4%	·	8%	-5%	·
COc1ccc(OCC(=O)N2CCN(Cc3nc4cc([N+](=O)[O-])ccc4n3C)CC2)cc1	30µM*	-17%	-2%	15µM*	?	0%
CCOc1ccc(N2C(=O)/C(=C/c3ccc(C)o3)C(=O)NC2=S)cc1	4.7µM*	?	·	?	26µM*	-13%
CC(C)COC(=O)N1Cc2ccccc2-n2nncc2C1	-13%	·	·	-3%	-23%	·
CCCC(=O)O[C@@H]1[C@@H](C)[C@@]2(O)[C@@H](C=C(CO)C[C@]3(O)C(=O)C(C)=C[C@@H]23)[C@@H]2C(C)(C)[C@]12OC(=O)CCC	·	3%	13%	·	·	36%
CC12CCC3c4ccc(O)c([N+](=O)[O-])c4CCC3C1CCC2=O (stereo not given)	3%	·	·	?	?	·
CCOC(=O)c1c(/N=C/c2c(O)n(-c3ccc(F)cc3)c(=S)[nH]c2=O)sc2c1CCCC2	-17%	-24%	3%	-11%	?	2%
CNC(=O)Oc1cccc2ccccc12	-13%	14µM*!	5%	?	?	?
CCN(C[C@H]1N[C@@](C)(C(=O)OC)[C@H]2C(=O)N(Cc3ccccc3)C(=O)[C@@H]12)S(=O)(=O)c1ccc(C(C)(C)C)cc1	?	4%	3%	21µM*	23µM*	-8%
C[C@@]12C(=O)N(Cc3ccco3)CC(=O)N1[C@H]1c3ccccc3OC[C@@H]1[C@@H]2c1ccccc1	-9%	?	6%	?	?	-3%
CC(=O)O[C@H]1C[C@@H]2OC3C=C(C)CCC3(C)[C@@]1(C)[C@@]21CO1 (stereo not given in full)	-7%	-11%	·	0.58µM*	1µM*	·
COc1ccc(C(c2nnnn2Cc2ccccc2)N2CCC(n3c(=O)[nH]c4ccccc43)CC2)cc1 (stereo not given)	7%	·	·	18µM*	16µM*	·
Cc1ccc(Cn2nc(C)c(NC(=O)c3cc(-c4ccc(F)cc4)on3)c2C)cc1	·	-21%	7%	10µM*	7.3µM*	3%
O=C1CC(c2ccccc2Br)c2c(c3ccccc3oc2=O)O1 (stereo not given)	·	13%	2%	14%	-3%	1%

From PubChem
